# Assay results: ChEMBL document CHEMBL3988442, “University of Dundee, Small-Polar-MMV Screening Library” (2021)
# For some assays here: Results with a measured potency or affinity are listed apart.
# Key:
# [1] = target: T1, Methionyl-tRNA synthetase, putative (Leishmania donovani (strain BPK282A1)) (UniProt E9BF75); test: Leishmania donovani Methionine tRNA synthetase (LdMetRS):v7. Dose response assay; format: functional; parameters: conc 80 nM, time 150 minutes
# T1 sequence (whole entry): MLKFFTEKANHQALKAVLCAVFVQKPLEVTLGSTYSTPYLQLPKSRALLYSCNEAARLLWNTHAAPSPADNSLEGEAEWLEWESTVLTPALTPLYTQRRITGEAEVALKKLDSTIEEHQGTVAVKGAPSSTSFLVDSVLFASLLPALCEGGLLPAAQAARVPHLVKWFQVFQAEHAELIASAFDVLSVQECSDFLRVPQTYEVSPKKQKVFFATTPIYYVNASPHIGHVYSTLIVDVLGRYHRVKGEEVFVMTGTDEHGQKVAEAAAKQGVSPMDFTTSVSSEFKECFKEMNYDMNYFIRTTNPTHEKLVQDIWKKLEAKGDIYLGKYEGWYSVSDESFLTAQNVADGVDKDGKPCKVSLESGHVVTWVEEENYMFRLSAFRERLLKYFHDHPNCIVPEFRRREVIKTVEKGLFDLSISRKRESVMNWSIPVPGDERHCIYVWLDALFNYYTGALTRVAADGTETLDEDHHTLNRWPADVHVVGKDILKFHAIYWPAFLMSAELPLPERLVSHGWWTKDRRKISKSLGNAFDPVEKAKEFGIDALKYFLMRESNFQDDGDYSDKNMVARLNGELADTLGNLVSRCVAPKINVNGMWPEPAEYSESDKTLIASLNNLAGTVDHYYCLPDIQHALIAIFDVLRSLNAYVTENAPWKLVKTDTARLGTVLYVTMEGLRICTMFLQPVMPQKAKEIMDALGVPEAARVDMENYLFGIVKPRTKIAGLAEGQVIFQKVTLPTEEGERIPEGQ
# [2] = target: Protein translocase subunit SecA (Escherichia coli (strain K12)) (UniProt P10408); test: Assay to Identify E. coli SecA ATPase Inhibitors; format: functional; parameters: scale not given: direction of the effect not stated beside the values; details: 30 µM
# [3] = target: T2, Ubiquitin-activating enzyme e1, putative (Leishmania donovani (strain BPK282A1)) (UniProt E9BSI1); test: Leishmania donovani Ubiquitin Activating Enzyme (LdE1); format: functional; parameters: scale not given: direction of the effect not stated beside the values; details: 30 µM
# T2 sequence (whole entry): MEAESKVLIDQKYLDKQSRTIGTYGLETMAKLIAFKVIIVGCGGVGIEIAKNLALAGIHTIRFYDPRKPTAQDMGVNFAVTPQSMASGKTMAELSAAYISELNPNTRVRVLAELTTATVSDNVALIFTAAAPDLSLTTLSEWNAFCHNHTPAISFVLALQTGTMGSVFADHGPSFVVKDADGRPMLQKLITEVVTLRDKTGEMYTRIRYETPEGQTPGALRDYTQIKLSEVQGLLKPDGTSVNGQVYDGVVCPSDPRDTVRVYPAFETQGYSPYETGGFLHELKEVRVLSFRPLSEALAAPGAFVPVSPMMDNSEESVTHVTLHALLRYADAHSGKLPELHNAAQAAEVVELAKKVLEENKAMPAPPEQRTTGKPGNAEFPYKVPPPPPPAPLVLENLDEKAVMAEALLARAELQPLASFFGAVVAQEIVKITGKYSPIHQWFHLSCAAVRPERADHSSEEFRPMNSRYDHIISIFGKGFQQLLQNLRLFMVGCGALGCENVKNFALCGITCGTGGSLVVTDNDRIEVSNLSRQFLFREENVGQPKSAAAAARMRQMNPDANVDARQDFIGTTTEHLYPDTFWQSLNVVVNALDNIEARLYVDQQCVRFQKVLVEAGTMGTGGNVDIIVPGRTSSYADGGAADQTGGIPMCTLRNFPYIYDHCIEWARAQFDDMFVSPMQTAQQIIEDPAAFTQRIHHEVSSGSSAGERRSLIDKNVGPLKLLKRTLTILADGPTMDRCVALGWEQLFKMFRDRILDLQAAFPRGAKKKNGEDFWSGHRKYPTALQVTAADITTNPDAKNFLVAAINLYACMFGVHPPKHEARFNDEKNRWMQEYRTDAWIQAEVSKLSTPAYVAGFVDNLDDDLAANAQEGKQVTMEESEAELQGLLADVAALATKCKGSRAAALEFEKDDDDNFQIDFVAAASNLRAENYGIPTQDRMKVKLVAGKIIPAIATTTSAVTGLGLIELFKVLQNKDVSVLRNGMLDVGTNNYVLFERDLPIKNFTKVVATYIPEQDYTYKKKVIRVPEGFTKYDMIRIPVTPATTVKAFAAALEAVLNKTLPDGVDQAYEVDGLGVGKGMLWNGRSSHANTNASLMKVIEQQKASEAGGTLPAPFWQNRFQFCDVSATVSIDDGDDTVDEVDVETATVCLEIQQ
# [4] = target: AMP-activated protein kinase, AMPK (Homo sapiens) (UniProt P54646+O43741+P54619+Q9UGJ0+Q9Y478+Q13131+Q9UGI9); test: AMP-dependent Kinase enzyme assay. An in vitro enzyme assay that detects ADP turnover that is directly proportional to AMPK activity. This uses naive AMPK that is activated during the assay with MK-8722; format: functional; parameters: scale not given: direction of the effect not stated beside the values; details: 30 µM
# [5] = target: Sialic acid-binding Ig-like lectin 9 (Homo sapiens) (UniProt Q9Y336); test: Hs-Siglec9 ALPHAscreen SOP 20170721; parameters: scale not given: direction of the effect not stated beside the values; details: 10 µM
# Trypanosoma cruzi = test: Trypanosoma cruzi phosphomannomutase and mannose-1-phosphate guanylyltransferase assay; format: functional; parameters: scale not given: direction of the effect not stated beside the values; details: 10 µM
# [6] = target: T3, Arginase-2, mitochondrial (Homo sapiens) (UniProt P78540); test: in vitro enzyme assay to detect the production of urea directly proportional to the activity of Arginase II; format: functional; parameters: scale not given: in the data most compounds retested in dose-response had high values; details: 33.3 µM
# T3 sequence (whole entry): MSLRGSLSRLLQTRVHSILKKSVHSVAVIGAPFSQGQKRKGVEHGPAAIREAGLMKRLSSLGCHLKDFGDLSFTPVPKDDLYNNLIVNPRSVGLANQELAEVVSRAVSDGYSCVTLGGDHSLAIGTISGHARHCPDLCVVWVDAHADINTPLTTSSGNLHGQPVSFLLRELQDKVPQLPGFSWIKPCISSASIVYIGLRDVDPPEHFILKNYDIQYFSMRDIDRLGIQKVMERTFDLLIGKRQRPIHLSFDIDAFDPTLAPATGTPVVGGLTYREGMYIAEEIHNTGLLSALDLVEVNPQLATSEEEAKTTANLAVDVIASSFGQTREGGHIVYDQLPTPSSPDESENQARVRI
# [7] = target: T4, Proteasome subunit beta (Trypanosoma cruzi) (UniProt O96673); test: Trypanosoma cruzi proteasome chymotrypsin-like activity (TcProtChymo) assay.; format: functional; parameters: scale not given: in the data most compounds retested in dose-response had high values; details: 9.37 µM
# T4 sequence (whole entry): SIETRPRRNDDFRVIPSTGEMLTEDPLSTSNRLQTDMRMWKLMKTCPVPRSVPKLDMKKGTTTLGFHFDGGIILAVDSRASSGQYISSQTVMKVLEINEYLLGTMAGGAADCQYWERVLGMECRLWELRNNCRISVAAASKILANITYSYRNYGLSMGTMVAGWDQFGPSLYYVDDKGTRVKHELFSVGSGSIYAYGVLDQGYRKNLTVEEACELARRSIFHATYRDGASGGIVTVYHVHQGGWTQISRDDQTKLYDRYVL
# Homo sapiens = organism: Homo sapiens; test: To identify inhibition of the IFN signalling (Jak-Stat) pathway via expression of an eGFP reporter gene under the control of an IFN-stimulated response element (ISRE) containing MxA promoter.; format: functional; parameters: scale not given: direction of the effect not stated beside the values; details: 30 µM
# [8] = target: T5, Tyrosyl-tRNA synthetase, putative (Trypanosoma cruzi (strain CL Brener)) (UniProt Q4DSP6); test: Trypanosoma cruzi tyrosyl tRNA synthetase (TcYRS) _High Tyrosine SOP; format: functional; parameters: scale not given: in the data most compounds retested in dose-response had high values; details: 30 µM
# T5 sequence (whole entry): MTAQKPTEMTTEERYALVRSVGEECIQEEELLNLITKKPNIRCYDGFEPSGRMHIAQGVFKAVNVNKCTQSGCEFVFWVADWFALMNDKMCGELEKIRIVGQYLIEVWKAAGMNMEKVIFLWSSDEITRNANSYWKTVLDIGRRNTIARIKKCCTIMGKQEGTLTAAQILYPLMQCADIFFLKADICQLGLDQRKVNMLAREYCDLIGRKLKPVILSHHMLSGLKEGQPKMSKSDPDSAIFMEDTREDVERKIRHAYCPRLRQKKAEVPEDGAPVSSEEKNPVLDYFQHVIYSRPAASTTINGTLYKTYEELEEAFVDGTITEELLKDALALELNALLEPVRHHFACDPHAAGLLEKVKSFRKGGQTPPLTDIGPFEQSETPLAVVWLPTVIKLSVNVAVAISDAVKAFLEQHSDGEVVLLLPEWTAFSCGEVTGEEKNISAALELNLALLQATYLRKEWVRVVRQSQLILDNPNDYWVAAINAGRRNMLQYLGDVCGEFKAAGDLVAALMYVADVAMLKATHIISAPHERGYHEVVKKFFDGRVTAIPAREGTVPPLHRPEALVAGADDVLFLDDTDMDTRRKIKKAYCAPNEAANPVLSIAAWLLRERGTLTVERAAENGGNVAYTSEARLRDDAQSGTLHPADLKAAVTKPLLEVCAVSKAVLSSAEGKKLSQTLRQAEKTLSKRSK
# [9] = target: T5, Tyrosyl-tRNA synthetase, putative (Trypanosoma cruzi (strain CL Brener)); test: Trypanosoma cruzi tyrosyl tRNA synthetase (TcYRS) SOP; format: functional; parameters: scale not given: direction of the effect not stated beside the values; details: 30 µM
# [10] = target: Chromo domain-containing protein 1 (Saccharomyces cerevisiae (strain ATCC 204508 / S288c) (Baker's yeast)) (UniProt P32657); test: ScCHD-1 Enzyme Inhibition Assay; format: functional; parameters: scale not given: in the data most compounds retested in dose-response had high values; details: 30 µM
# Sequence of Chromo domain-containing protein 1 (Saccharomyces cerevisiae (strain ATCC 204508 / S288c) (Baker's yeast)) (P32657 whole entry, the tested form may be a part): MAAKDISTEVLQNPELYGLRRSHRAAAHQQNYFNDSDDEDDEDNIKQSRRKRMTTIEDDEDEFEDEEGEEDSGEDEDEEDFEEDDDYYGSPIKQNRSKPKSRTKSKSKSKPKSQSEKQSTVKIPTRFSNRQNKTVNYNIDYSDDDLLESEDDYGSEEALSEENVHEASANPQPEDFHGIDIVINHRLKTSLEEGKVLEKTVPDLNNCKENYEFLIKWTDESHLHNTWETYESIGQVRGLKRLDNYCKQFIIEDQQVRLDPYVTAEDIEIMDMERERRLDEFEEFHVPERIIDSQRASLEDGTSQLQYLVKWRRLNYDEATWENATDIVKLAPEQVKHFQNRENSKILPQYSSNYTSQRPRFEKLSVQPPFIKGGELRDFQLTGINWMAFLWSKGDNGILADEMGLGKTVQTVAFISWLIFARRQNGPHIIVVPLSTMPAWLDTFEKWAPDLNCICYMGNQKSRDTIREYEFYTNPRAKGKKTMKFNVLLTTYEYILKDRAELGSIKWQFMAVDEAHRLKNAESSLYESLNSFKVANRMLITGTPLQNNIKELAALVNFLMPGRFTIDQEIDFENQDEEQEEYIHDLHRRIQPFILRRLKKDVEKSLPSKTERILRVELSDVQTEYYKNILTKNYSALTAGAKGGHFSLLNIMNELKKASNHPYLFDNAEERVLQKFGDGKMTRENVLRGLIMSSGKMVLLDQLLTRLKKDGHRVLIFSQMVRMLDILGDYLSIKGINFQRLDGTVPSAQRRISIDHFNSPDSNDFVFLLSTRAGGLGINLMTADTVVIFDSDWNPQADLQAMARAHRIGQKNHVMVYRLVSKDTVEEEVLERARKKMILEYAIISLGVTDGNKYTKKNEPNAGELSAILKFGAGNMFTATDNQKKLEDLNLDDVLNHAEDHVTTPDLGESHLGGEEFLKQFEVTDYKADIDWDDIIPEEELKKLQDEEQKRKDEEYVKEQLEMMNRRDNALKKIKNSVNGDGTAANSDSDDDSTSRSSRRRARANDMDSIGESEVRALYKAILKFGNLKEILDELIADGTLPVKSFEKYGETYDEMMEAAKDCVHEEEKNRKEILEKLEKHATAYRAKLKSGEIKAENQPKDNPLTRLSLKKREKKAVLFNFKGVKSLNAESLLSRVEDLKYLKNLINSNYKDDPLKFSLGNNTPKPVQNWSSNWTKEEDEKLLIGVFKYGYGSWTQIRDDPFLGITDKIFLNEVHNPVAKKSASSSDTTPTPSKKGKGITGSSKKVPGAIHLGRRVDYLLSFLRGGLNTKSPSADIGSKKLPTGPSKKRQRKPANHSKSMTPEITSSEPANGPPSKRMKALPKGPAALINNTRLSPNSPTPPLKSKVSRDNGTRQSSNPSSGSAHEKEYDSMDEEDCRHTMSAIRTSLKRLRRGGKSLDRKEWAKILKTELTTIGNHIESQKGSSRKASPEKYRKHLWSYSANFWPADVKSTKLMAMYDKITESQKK
# Sequence of Sialic acid-binding Ig-like lectin 9 (Homo sapiens) (Q9Y336 whole entry): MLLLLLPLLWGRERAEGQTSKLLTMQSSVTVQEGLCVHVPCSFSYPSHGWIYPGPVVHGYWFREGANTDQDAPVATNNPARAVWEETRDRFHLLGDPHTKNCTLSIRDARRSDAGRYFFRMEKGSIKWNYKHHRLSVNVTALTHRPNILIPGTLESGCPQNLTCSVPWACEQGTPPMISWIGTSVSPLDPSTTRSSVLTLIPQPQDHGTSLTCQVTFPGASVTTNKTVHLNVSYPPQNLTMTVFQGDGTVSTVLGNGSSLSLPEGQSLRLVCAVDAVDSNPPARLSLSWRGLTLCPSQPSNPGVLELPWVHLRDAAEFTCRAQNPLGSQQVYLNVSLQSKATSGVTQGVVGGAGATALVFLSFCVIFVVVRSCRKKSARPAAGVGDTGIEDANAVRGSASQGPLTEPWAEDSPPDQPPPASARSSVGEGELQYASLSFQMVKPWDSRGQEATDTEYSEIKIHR
# Sequence of Protein translocase subunit SecA (Escherichia coli (strain K12)) (P10408 whole entry): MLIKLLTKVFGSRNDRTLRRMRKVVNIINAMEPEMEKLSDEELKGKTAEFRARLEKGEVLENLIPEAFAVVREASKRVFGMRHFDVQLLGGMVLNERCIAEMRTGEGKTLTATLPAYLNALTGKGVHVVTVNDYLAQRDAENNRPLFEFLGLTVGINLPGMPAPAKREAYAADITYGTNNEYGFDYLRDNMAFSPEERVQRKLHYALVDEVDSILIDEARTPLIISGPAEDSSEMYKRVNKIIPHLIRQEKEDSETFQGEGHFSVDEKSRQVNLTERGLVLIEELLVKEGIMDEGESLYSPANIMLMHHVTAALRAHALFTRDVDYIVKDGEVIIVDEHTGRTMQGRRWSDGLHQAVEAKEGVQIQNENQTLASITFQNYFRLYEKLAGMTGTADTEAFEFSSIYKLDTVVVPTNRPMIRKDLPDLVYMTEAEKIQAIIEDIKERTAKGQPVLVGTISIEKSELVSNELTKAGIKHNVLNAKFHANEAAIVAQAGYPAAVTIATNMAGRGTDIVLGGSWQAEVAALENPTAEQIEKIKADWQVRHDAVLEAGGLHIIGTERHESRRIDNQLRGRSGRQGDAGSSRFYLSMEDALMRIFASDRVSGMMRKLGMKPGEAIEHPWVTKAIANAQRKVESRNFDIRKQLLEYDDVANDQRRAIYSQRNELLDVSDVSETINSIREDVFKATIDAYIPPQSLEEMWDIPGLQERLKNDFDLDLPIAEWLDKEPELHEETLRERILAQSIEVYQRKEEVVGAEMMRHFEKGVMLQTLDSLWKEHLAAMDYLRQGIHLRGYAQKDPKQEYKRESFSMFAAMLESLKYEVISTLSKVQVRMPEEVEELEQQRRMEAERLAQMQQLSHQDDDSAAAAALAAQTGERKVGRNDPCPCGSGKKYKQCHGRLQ
Structure (SMILES),PXC50 ([1]; MAX_EFFECT 13.62007168),PXC50 ([1]; MAX_EFFECT 16.42743222),PXC50 ([1]; MAX_EFFECT 31.28598848),PXC50 ([1]; MAX_EFFECT 33.33333333),PXC50 ([1]; MAX_EFFECT 39.9339934),Percent Effect [2] [%],Percent Effect [3] [%],Percent Effect [4] [%],Percent Effect [5] [%],Percent Effect (Trypanosoma cruzi) [%],Percent Effect [6] [%],Percent Effect [7] [%],Percent Effect (Homo sapiens) [%],Percent Effect [8] [%],Percent Effect [9] [%],Percent Effect [10] [%],"PXC50 ([1]; BOTTOM 2.141206025, HILLSLOPE 1.62116593, MAX_EFFECT 62.52189142, TOP 100.0)","PXC50 ([1]; BOTTOM 2.892347169, HILLSLOPE 1.976450586, MAX_EFFECT 93.87755102, TOP 100.0)","PXC50 ([1]; BOTTOM 5.673984802, HILLSLOPE 1.822868055, MAX_EFFECT 90.57971014, TOP 100.0)"
Cc1nc(N2CCCCC2)ncc1-c1cc(O)[nH]n1,< 4,< 4,< 4,< 4,< 4,-5.23,1.33,13,8.28,1.18,-8.28,6.65,-20,5.29,7.69,-1.87,–,–,–
O=C(NCc1cnn2cccnc12)c1cccc(CC2CCNCC2)c1,–,–,–,–,–,–,–,2.98,–,–,–,–,–,–,–,–,4.14,4.43,4.44
